# Screening results from PubChem BioAssay.
# An excerpt weighted towards active compounds, which were near 2.3% of everything screened.
# FUS yeast rescue: rescues growth of FUS-expressing yeast; S. cerevisiae FUS-expressing, growth rescue, OD600, 24 h; Potency, µM (titrated, usually from 76.6 µM), usual class: activators; hit rate 0.24% among 390,000; AID 1347120;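 note: potency is the fitted concentration of half-maximal effect; plate controls were DMSO vehicle for no effect and reference control for full effect; nearly all actives have a fitted effect of over 55% in size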
#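 Restored growth of FUS-toxic S. cerevisiae, read as 600 nm absorbance after 24 h at 30C in galactose medium (starting OD 0.005). Controls CP55940 and DMSO.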
# TDP-43 yeast inh: inhibitors of TDP-43 toxicity in yeast; TDP-43 expressing yeast growth rescue, BacTiter-Glo, 24 h; Potency, µM (titrated, usually from 46.1 µM), for inactives: at the top dose growth rescue (activation), usual class: activators; hit rate 1.8% among 410,000; note: potency is the fitted concentration of half-maximal effect; % of control where 0% means no effect; nearly all actives have a fitted effect of over 50% in size
#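 Growth rescue of TDP-43-toxic yeast measured as ATP luminescence (BacTiter-Glo). Cells grown to mid-log in raffinose, induced in galactose at OD600=0.02, exposed to compound 24 hr at 30 deg C.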
# aSyn rescue: rescues yeast growth from alpha-synuclein toxicity | Potency, µM (top dose mostly 46.1 µM), inactives show at the highest dose growth rescue (activation), hits mostly activators | hit rate 0.14% among 370,000 | Yeast expressing alpha-synuclein, growth rescue, BacTiter-Glo, 24 h; note: potency is the fitted concentration of half-maximal effect; % of control where 0% means no effect; nearly all actives have a fitted effect of over 65% in size
#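 Screening used galactose-induced yeast with toxic alpha-synuclein levels, exposed to compound for 24 hr at 30 deg C. Cell growth, read with BacTiter-Glo luminescence, gave the measured signal.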
# Akt phos inh: inhibitors of Akt phosphorylation; Neuro2A IGF-stimulated pAkt S473 HTRF, 20 min; hits give low values; activity change, % for hits at 50 µM; hit rate 0.32% among 360,000; in the data active = activity change below about -80%; inconclusive = mostly about -51% to -80%; note: % is set by controls: 0 for no effect and ±100 for the full control effect
#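 Neuro2A cells in DMEM with 0.5% FBS, overnight at 37 deg C, given compound at single 50 µM final, then IGF (6 nM final) for 20 min at 37 deg C. Lysed; phospho-Akt Ser473 by HTRF after 24 h, 665/615 ratio.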
# Abeta yeast res: compounds reversing amyloid beta toxicity in yeast. yeast expressing A-beta42, growth rescue, OD600, 48 h; response scale: 0% DMSO, 100% iron-clioquinol control. Potency, µM (top dose mostly 46.1 µM), usual class: activators. hit rate 0.063% among 410,000. AID 1347071; note: potency is the fitted concentration of half-maximal effect; nearly all actives have a fitted effect of over 55% in size
#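 Yeast growth medium received pinned compounds, then yeast cells expressing toxic A-beta were added; plates incubated at 30 C for 48 hr. Growth read as absorbance at 600 nm, normalized to DMSO and equimolar FeCl3 plus clioquinol controls.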
# * = called active by the depositor; i = inactive; u = inconclusive; x = no result given; [ ] = another dose, or the depositor's remark. Unless noted, calls come from the whole dose curve; as a rule, active = well fitted curve in the direction sought with a large enough effect; inconclusive = small, poorly fitted or top-dose-only effect, or another doubt; inactive = no such curve, though single readings can be large; an effect the other way counts as inactive or inconclusive.
SMILES,FUS yeast rescue,TDP-43 yeast inh,aSyn rescue,Akt phos inh,Abeta yeast res
Cc1cc(C(=O)N/N=C/c2ccc(OCc3ccccc3)cc2)c(C)o1,i,12.6µM*,1.7%,i,u
c1ccc(-n2ncc3c(N4CCN(CCOc5cccc6ccccc56)CC4)ncnc32)cc1,i,20µM*,-0.8%,i,i
Cc1ccc(CNC(=O)C(C)n2nc(C)n3c(cc4sccc43)c2=O)cc1 (centres undefined),i,18.7%,x,x,i
CCCCc1ccc(NC(=O)CC(C)C)cc1,i,11.2µM*,-0.3%,i,i
Cc1ccc(S(=O)(=O)N2CCN(C(=O)c3ccc4c(c3)OCO4)CC2)cc1,i,-24.9%,-5.2%,i,i
Cc1cc(=O)c2cc(C(=O)Nc3ccc(F)cc3)ccc2[nH]1,i,0.0%[9.22 µM],x,x,i
NC(=O)Cn1c(=O)n(CCCCCC(=O)NCc2ccccc2Cl)c(=O)c2sccc21,i,17.0%,x,x,i
Cc1ccc(Cl)cc1NC(=O)c1oc2ccc(S(=O)(=O)N(C)C3CCCCC3)cc2c1C,i,21.8%,x,x,i
Cc1ccc(CNC(=O)c2ccc(N3CCC4(CC3)CC(c3cccc(Br)c3)=NO4)c(NC(=O)c3ccco3)c2)cc1,u,0.4%,-2.8%,i,i
Cc1ccc(Nc2nc(N)c([N+](=O)[O-])c(NCc3ccccc3)n2)cc1,i,5.4%,-1.8%,i,i
Cc1ccc(S(=O)(=O)N(CC(O)Cn2c3ccccc3c3ccccc32)c2cccc(C(=O)NCCO)c2)cc1 (centres undefined),20µM*,13.3%,-5.0%,x,i
O=C(CSCc1ccc(F)cc1)Nc1ccc(F)cc1,i,u,-9.5%,i,i
CCCCCCCCN1C(=O)[C@H](CC(=O)NCCCOC)C[C@@]2(C(=O)OCC)CCCC=C12,12.6µM*,-0.5%,9.0%,i,i
COc1ccc(N(CC(=O)N2CCCCC2)S(=O)(=O)c2ccc(OC)c(OC)c2)cc1,i,16.8%,x,x,i
O=C(Nc1nnc(COc2ccc(Cl)cc2)s1)c1cccs1,i,-6.6%,-23.3%,i,i
CCOc1ccccc1NC(=O)Nc1cc(C(=O)NCc2ccc(C)cc2)ccc1N1CCCC1,i,16.1%,x,x,i
Cc1cccc(NC(=O)Cn2c(=O)n(CCC(=O)N3CCc4ccccc4C3)c(=O)c3ccccc32)c1,i,18.3%,x,x,i
Cc1ccc(Cl)cc1N1CCN(C(=O)CCn2c(=O)c3cccn3c3cccnc32)CC1,i,u,x,x,i
Cc1ccc(NC(=O)C(Cc2ccccc2)n2cccc2)cc1 (centres undefined),i,14.1%,2.1%,i,i
Cc1cnc(C(=O)Nc2ccc(C)c(S(=O)(=O)N3CCCCCC3)c2)cn1,i,15.8µM*,7.1%,i,i
CC(=O)c1ccc(NC(=O)c2ccc([N+](=O)[O-])o2)cc1,i,15.8µM*,-52.8%,i,i
COc1cccc(Cn2c(=O)n(CC3CCC(C(=O)N4CCCCC4)CC3)c(=O)c3sccc32)c1 (centres undefined),20µM*,u,x,x,i
CCCCOc1ccccc1Cn1c(=O)oc2ccccc21,i,2.4%,5.7%,-111.6%*,i
O=C(c1cccc(Cl)c1)N1CCC(=O)N([C@H](COCc2ccccc2)Cc2ccccc2)CC1,u,0.0%,26.4%,i,i
Cc1ccc(CNC(=O)c2c(-c3cccc(Br)c3)noc2C)o1,i,u,x,x,i
SMILES,FUS yeast rescue,TDP-43 yeast inh,aSyn rescue,Akt phos inh,Abeta yeast res
Cc1nn(CC(=O)Nc2cccc(C(F)(F)F)c2)c(=O)c2cccn12,i,0.7%,6.31µM*,i,i
COc1ccccc1C(=O)Nc1ccc(S(=O)(=O)Nc2ncccn2)cc1,i,11.0%,x,x,i
CCN(CC)c1ccc(C(=C2C=CC(=[N+](CC)CC)C=C2)c2ccccc2)cc1,x,-95.6%,-73.9%,i,i
O=C(CSc1nnc(-c2ccccn2)n1Cc1ccco1)c1ccc(Cl)cc1,u,13.4%,11.0%,-109.8%*,i
Cc1ccc(N(Cc2cc3ccccc3[nH]c2=O)C(=O)c2ccco2)c(C)c1,i,-16.0%,u,-112.0%*,i
Fc1ccc(Oc2nnnn2-c2ccccc2)cc1,i,20.4%,4.6%,i,i
O=C(Nc1ccc2ncccc2c1)c1ccccc1,i,-5.9%,1.9%,i,i
O=C(NCc1ccccc1F)c1cccs1,i,7.7%,-0.3%,i,i
CCOc1cc(-c2ccc(OC(=O)c3ccc(C)cc3)c(OC)c2)cc(=O)c2c(C)oc(C)c12,u,17.8µM*,x,x,i
CCOC(=O)N1CCN(c2ncnc3c2[nH]c2ccc(F)cc23)CC1,i,-1.3%,3.2%,i,i
COC(=O)c1ccc(CSc2nnc(NC(=O)c3cc4c(s3)CCCC4)s2)cc1,i,10.0%,7.6%,i,i
Cc1cc2nc(SCC(=O)Nc3nonc3C)c3c(c2cc1C)CCCC3,i,-6.1%,-0.7%,-91.4%*,i
CC(C)(C)c1cnnn1-c1ccc(C(=O)CCl)cc1,i,8.91µM*,-9.3%,i,i
Clc1ccc(CSc2nnc(-c3ccncc3)o2)cc1,i,6.31µM*,x,x,i
Cc1c(Cl)cccc1NS(=O)(=O)c1ccc(-c2cnc(C3CC3)o2)cc1,u,u,x,x,i
CC1(C(=O)NS(=O)(=O)c2cccc(C#N)c2)CCN1C(=O)C1(c2ccc(Cl)cc2)CCC1 (centres undefined),i,8.2%,28.2µM*,i,i
COc1ccc(CN(Cc2ccccc2)C(=O)c2cccc(C#N)c2)cc1COc1ccc(NC(C)=O)cc1,x,x,-6.0%,x,x
CN(c1nnc(NC(=O)Nc2ccccc2C(F)(F)F)s1)C1CCCCC1,i,6.7%[9.22 µM],x,x,i
O=C(O)c1ccc(CNc2ncnc3nc[nH]c23)cc1,x,x,-2.7%,x,x
Cc1ccc(-n2c(SCc3ccccc3)nc3c([nH]c4ccccc43)c2=O)cc1,i,u,-1.9%,x,i
O=C1C(=O)c2c(C(=O)c3ccccc3)coc2-c2ccccc21,x,-40.7%,-61.4%,i,i
COc1ccc(C(=O)NC(=S)NNC(=O)c2c(-c3ccccc3)noc2C)cc1OC,i,-14.3%[1.82 µM],u,i,11.2µM*
CC(C)(C)OC(=O)N[C@@H](Cc1ccccc1)c1nnc(S(=O)(=O)Cc2cccc(F)c2)o1,i,5.01µM*,-7.8%,i,i
CC1CC1C(=O)OCC(=O)NC(=O)NC12CC3CC(CC(C3)C1)C2 (centres undefined),i,-1.0%,8.2%,i,8.91µM*
CC(C)(C)C(=O)Nc1ccccc1C(=O)Nc1cc(Cl)ccc1Cl,i,22.4µM*,-1.4%,i,i
COc1ccccc1NC(=O)CSC1=Nc2ccccc2C2=NC(CCC(=O)NCc3ccco3)C(=O)N12 (centres undefined),i,u,x,x,i
COc1ccccc1N1CCN(C(=O)c2ccc(-c3nc4ccccc4s3)o2)CC1,u,22.4µM*,0.8%[1.84 µM],i,i
